Values without a mark were called inactive. Records with an inconclusive call do not appear. Active and inactive are the calls of the source. Unless noted, calls come from the whole dose curve; as a rule, active = well fitted curve in the direction sought with a large enough effect; inconclusive = small, poorly fitted or top-dose-only effect, or another doubt; inactive = no such curve, though single readings can be large; an effect the other way counts as inactive or inconclusive.

In assay [1] the target is Lysosomal acid glucosylceramidase (Homo sapiens) (UniProt P04062). Nature of the assay: Glucocerebrosidase-p2 (AID 348; in the data active = potency below about 10 µM; note: potency is the fitted concentration of half-maximal effect). Conditions: purified GBA, blue fluorogenic substrate, 40 min. Summed up: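 Normal human glucocerebrosidase (0.2 nM) with blue fluorogenic substrate (80 uM final) in citrate/phosphate pH 5.9 with 10mM sodium taurocholate, 0.01% tween-20; 40 min RT, NaOH/glycine stop; fluorescence Ex 365/Em 440; AC50 from a titration from 0.6 nM upwards.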
Lysosomal acid glucosylceramidase (Homo sapiens), sequence (P04062 whole entry, looked up): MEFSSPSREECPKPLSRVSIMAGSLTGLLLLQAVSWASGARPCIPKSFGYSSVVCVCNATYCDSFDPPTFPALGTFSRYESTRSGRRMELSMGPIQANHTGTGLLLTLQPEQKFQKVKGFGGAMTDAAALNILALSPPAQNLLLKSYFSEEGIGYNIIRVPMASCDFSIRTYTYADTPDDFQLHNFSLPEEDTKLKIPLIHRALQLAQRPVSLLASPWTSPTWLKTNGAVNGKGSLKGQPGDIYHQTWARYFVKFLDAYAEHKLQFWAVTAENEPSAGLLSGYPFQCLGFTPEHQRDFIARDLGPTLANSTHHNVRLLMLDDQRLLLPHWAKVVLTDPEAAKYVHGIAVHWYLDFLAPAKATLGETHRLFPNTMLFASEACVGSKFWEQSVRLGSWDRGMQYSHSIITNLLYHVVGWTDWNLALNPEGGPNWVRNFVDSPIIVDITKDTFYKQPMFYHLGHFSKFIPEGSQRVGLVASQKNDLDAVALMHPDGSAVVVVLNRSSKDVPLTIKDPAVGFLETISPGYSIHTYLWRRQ

Assay [2] is described as follows: AP1 Signaling Pathway (AID 357; active = well fitted curve in either direction with a large enough effect, not every such curve was filed as active;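 note: ME-180 reporter cells stimulated with EGF at its EC50 level; % is set by controls: 0 for no effect and ±100 for the full control effect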). Conditions: ME-180 AP-1-bla reporter, EGF-induced, beta-lactamase ratio, 5 h; at 7.69 µM (top of the series) unless noted. The method in brief:
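Beta-lactamase reporter under AP-1 response element, ME-180 background. Stimulus: EC50 EGF. Compound exposure 5 h, 37 °C. Detection: CCF4, 2.5 h RT, 460/530 nm. Values: AC50 from titration.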

Assay [3] has as its target Cytochrome P450 1A2 (Homo sapiens) (UniProt P05177). Put plainly: p450-cyp1a2 (AID 410; calls by dose curve; note: potency is the fitted concentration of half-maximal effect). Conditions: recombinant CYP1A2, luciferin-ME demethylation, luminescence; series mostly up to 57 µM. The method in brief:
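20nM CYP1A2, 100uM Luciferin-ME (=Km), 100mM KPO4; cpd 10 min RT; +NADPH regen, 60 min RT; stop/detect 20 min; luminescence. Normalized to furafylline 57 uM = full inhibition.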

The nature of assay [4]: NFAT Signaling Pathway (AID 444; active = well fitted curve in either direction with a large enough effect, not every such curve was filed as active;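 note: carbachol stimulus at about its EC50 of 1 µM final; % is set by controls: 0 for no effect and ±100 for the full control effect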). Conditions: Jurkat NFAT-bla M1, carbachol, beta-lactamase ratio, 5 h; at 7.69 µM (top of the series) unless noted. The method in brief: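 Jurkat cells carrying an NFAT-driven β-lactamase reporter and co-transfected muscarinic M1 receptor were treated with compound plus carbachol (1 uM final, an EC50 level) for 5 h at 37 °C. CCF4 loading followed for 1 h at RT; 460/530 nm ratio gave %activity.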

A short description of assay [5]: Stat Signaling Pathway (AID 446; active = well fitted curve in either direction with a large enough effect, not every such curve was filed as active;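 note: ME-180 cervical cancer cells given 40 pM IL-6 alongside compound; SIE-controlled beta-lactamase reporter measured as 460/530 nm FRET emission ratio; % is set by controls: 0 for no effect and ±100 for the full control effect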). Conditions: ME-180 (cervical carcinoma) SIE beta-lactamase reporter, IL-6 stimulated, 5 h; at 7.69 µM (top of the series) unless noted. Summed up:
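Normalization used AC90 stimulation (300 pM IL-6) and AC90 inhibition (125 nM pan-JAK inhibitor at 40 pM IL-6). The underlying signal is SIE-driven beta-lactamase in ME-180 cells after 5 h IL-6 exposure with compound.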

Assay [6] deals with Glucocorticoid receptor (Homo sapiens) (UniProt P04150). Nature of the assay: GR-GFP Redistribution (AID 450;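 active = compounds whose dose series gives a full or clear partial fitted curve of increased nuclear translocation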; note: potency is the fitted concentration of half-maximal effect). Conditions: U2OS GR-GFP nuclear translocation, laser cytometry, 2 h.
Glucocorticoid receptor (Homo sapiens), sequence (P04150 whole entry, looked up, the tested form may be a part): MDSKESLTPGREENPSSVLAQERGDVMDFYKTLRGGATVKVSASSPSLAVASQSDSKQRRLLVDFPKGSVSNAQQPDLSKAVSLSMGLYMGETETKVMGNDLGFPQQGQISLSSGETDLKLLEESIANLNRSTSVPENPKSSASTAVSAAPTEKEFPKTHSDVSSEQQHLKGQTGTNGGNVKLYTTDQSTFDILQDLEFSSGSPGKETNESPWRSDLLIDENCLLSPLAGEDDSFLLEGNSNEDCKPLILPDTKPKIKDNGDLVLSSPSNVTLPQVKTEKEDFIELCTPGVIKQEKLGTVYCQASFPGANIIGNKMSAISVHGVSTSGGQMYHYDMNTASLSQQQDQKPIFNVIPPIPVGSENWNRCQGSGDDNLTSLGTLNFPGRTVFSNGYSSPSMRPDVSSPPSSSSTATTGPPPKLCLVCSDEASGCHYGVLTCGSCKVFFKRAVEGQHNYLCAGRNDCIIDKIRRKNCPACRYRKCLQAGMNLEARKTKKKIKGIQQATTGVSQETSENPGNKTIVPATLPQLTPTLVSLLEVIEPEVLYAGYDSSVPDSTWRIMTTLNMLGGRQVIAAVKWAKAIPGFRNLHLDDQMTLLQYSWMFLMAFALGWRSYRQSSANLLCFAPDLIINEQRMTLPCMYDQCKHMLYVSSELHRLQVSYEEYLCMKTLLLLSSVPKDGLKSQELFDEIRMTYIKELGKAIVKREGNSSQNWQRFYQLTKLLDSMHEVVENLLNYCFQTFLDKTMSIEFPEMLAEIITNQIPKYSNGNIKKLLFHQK
The target is the same in assay [7]. Put plainly: GR-EFC Redistribution (AID 451; calls by dose curve; note: potency is the fitted concentration of half-maximal effect). Conditions: CHO-K1 GR-EFC translocation, beta-gal luminescence, 2 h. The method in brief: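 CHO-K1 cells stably expressing nuclear-localized β-gal enzyme acceptor and GR fused C-terminally to the enzyme donor fragment; ligand-driven nuclear translocation restores β-gal by complementation. Compounds titrated up to 46 uM final, 2 h at 37 °C; luminescence read.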

Assay [8] addresses Mitogen-activated protein kinase 10 (Mus musculus) (UniProt Q61831). Put plainly: JNK3 AlphaScreen Assay (AID 530; active = well fitted curve in either direction with a large enough effect, not every such curve was filed as active;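 note: kinase came from lysate of stimulated human HepG2 cells; signal reports phosphorylation of biotinylated GST-cJun 1-79 at Ser73 with 10 µM ATP; % is set by controls: 0 for no effect and ±100 for the full control effect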). Conditions: JNK3 lysate, c-Jun phosphorylation; series mostly up to 57.1 µM. Summed up:
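Biotinylated GST-cJun(1-79) served as substrate for JNK3 in HepG2 lysates stimulated with IL-1beta and TNF-alpha. ATP was 10 uM final, pH 7.6. Ser73 phosphorylation was quantified by AlphaScreen (680 nm excitation).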
On the technique in general: Alpha assays give light when donor and acceptor beads are brought close together.

In assay [9] the target is 3',5'-cyclic-AMP phosphodiesterase 4B (Homo sapiens) (UniProt Q07343). Nature of the assay: qHTS Assay for Inhibitors of PDE-IV (AID 607; active = well fitted activation curve with a large enough effect in the main read-out, with a control signal flat, not every such curve was filed as active; note: % of control where 0% means no effect). Conditions: HEK293 ACTOne CNG channel cells, membrane potential fluorescence; series mostly up to 22.9 µM. Summed up:
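HEK293 ACTOne cells with CNG channel (1000/well), endogenous PDE4; membrane potential dye, compounds up to 22.9 uM final. Fluorescence Ex 535/Em 590; RO 20-1724 (100 uM final) as reference.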
For orientation: Quantitative high-throughput screening tests each substance at several concentrations.

The target in assay [10] is Dual specificity protein kinase CLK4 (Homo sapiens) (UniProt Q9HAZ1). Put plainly: qHTS Assay for Inhibitors of CDC-like Kinase 4 (Kinase-Glo Assay) (AID 1770). Note: nearly all actives have a fitted effect of over 65% in size. Note: potency is the fitted concentration of half-maximal effect. Conditions: recombinant Clk4, Kinase-Glo ATP depletion luminescence; series mostly up to 66.7 µM. The method in brief: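 Luminescent ATP-depletion read-out (Kinase-Glo) after 4.5 h room-temperature reaction of Clk4 (25 nM final) with RS peptide (100 uM) and ATP (1 uM), pH 7.5 Tris buffer with MgCl2 and DTT.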
Dual specificity protein kinase CLK4 (Homo sapiens), sequence (Q9HAZ1 whole entry, looked up): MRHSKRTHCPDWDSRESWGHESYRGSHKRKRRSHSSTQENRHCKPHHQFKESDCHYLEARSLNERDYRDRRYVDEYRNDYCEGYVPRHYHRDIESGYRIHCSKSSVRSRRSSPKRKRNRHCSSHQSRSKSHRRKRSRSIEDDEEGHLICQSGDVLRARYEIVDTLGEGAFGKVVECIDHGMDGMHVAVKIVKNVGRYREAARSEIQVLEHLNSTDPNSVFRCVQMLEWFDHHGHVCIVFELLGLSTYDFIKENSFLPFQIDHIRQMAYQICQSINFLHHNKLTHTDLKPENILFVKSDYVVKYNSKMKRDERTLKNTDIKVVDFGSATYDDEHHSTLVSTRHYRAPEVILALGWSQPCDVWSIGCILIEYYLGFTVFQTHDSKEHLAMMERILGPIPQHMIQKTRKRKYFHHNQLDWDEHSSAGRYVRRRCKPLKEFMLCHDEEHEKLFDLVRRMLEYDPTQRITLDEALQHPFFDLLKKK

For assay [11] the target is unchanged. Put plainly: qHTS Assay for Inhibitors of CDC-like Kinase 4 (ADP-Glo Assay) (AID 1771). Note: nearly all actives have a fitted effect of over 70% in size. Note: potency is the fitted concentration of half-maximal effect. Conditions: recombinant CLK4, ADP-Glo luminescence; series mostly up to 80 µM. The method in brief:
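25 nM Clk4, 100 uM RS peptide, 1 uM ATP (final); 2 mM MgCl2, 0.5 mM EGTA, 2.5 mM DTT, 0.01% Triton X-100; 1 hr RT. ADP-Glo readout: ATP depletion 45 min, conversion/luciferase 30 min, luminescence.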

Assay [12] shares this target. Put plainly: qHTS Assay for Inhibitors of CDC-like Kinase 4 (ADP-FP Assay) (AID 1795). Note: nearly all actives have a fitted effect of over 60% in size. Note: potency is the fitted concentration of half-maximal effect. Conditions: Transcreener ADP fluorescence polarization; series mostly up to 50 µM. The method in brief:
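Kinase activity was measured as ADP production using Transcreener orange tracer (4 nM) and ADP antibody (1 ug/mL) fluorescence polarization, with ADP calculated from a calibration curve. The 1 h reaction contained 6.25 nM Clk4, 1 uM ATP and 100 uM RS peptide at pH 7.5 with Mg2+.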

The target of assay [13] is Ubiquitin carboxyl-terminal hydrolase 1 (Homo sapiens) (UniProt O94782). Nature of the assay: Inhibitors of USP1/UAF1: Pilot qHTS (AID 504865). Note: nearly all actives have a fitted effect of over 35% in size. Note: potency is the fitted concentration of half-maximal effect. Conditions: purified USP1/UAF1, Ub-rhodamine cleavage fluorescence; series mostly up to 54.9 µM. Summed up:
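Deubiquitinase activity followed as kinetic rhodamine fluorescence release from 150 nM Ub-Rho. 1 nM USP1/UAF1 with compound, after 15 min room-temperature preincubation, in HEPES pH 7.8 buffer containing TCEP, EDTA, BSA and Tween-20.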

The nature of assay [14]: Primary qHTS for small molecule stabilizers of the endoplasmic reticulum resident proteome: Secreted ER Calcium Modulated Protein (SERCaMP) assay (AID 1508630). Note: % is set by controls: 0 for no effect and ±100 for the full control effect. Conditions: SH-SY5Y GLuc-SERCaMP (Gaussia luciferase released on ER calcium loss) secretion, thapsigargin, luminescence; series mostly up to 38.4 µM. Summed up:
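The SH-SY5Y reporter protocol was run at 3 concentrations up to 38.3 uM (primary) or 11 concentrations (follow-up): 16 h compound, 100 nM thapsigargin for 4 h, then extracellular luciferase luminescence.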

The target of assay [15] is Cytochrome P450 3A4 (Homo sapiens) (UniProt P08684). Nature of the assay: qHTS Assay for Activators of Cytochrome P450 3A4 (AID 885). Note: nearly all actives have a fitted effect of over 65% in size. Conditions: recombinant CYP3A4, Luciferin-PPXE luminescence, 60 min; series mostly up to 57.1 µM. Summed up:
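Human CYP3A4 dealkylates Luciferin-PPXE to luciferin, which luciferase detection converts to light. Substrate was at its KM (25uM), buffer 200mM KPO4, reaction 60 min at RT.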

Assay [16] has as its target Cytochrome P450 2C19 (Homo sapiens) (UniProt P33261). Put plainly: qHTS Assay for Inhibitors and Substrates of Cytochrome P450 2C19 (AID 899). Note: potency is the fitted concentration of half-maximal effect; nearly all actives have a fitted effect of over 60% in size. Conditions: recombinant CYP2C19, luciferin-H EGE luminescence; series mostly up to 57.1 µM. Summed up:
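In 50mM KPO4, the reaction held 5nM enzyme and KM-level (10uM) Luciferin-H EGE; it ran 60 min at 37C after NADPH regeneration and a 10 min compound preincubation. Luminescence values were scaled to 57uM ketoconazole as complete inhibition.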

3',5'-cyclic-AMP phosphodiesterase 4B (Homo sapiens), sequence (Q07343 whole entry, looked up): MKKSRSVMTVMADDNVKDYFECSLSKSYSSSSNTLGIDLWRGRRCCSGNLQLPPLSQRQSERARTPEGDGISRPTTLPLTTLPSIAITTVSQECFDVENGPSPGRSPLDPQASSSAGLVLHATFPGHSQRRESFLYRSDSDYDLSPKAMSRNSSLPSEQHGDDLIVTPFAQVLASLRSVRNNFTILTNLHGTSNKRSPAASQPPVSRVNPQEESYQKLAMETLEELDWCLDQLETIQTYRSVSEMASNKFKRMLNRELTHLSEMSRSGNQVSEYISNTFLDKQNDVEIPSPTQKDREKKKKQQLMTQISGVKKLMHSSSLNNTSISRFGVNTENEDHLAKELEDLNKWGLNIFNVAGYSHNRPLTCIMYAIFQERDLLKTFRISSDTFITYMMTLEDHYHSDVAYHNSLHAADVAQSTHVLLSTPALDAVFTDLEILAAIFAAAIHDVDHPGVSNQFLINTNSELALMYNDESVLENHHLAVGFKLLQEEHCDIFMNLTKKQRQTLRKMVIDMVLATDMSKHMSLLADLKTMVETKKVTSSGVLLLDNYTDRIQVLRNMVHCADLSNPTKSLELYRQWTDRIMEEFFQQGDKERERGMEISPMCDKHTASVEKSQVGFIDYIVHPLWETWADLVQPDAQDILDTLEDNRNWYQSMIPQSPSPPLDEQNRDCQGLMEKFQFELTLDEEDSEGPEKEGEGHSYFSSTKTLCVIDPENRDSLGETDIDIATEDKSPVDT
Ubiquitin carboxyl-terminal hydrolase 1 (Homo sapiens), sequence (O94782 whole entry, looked up): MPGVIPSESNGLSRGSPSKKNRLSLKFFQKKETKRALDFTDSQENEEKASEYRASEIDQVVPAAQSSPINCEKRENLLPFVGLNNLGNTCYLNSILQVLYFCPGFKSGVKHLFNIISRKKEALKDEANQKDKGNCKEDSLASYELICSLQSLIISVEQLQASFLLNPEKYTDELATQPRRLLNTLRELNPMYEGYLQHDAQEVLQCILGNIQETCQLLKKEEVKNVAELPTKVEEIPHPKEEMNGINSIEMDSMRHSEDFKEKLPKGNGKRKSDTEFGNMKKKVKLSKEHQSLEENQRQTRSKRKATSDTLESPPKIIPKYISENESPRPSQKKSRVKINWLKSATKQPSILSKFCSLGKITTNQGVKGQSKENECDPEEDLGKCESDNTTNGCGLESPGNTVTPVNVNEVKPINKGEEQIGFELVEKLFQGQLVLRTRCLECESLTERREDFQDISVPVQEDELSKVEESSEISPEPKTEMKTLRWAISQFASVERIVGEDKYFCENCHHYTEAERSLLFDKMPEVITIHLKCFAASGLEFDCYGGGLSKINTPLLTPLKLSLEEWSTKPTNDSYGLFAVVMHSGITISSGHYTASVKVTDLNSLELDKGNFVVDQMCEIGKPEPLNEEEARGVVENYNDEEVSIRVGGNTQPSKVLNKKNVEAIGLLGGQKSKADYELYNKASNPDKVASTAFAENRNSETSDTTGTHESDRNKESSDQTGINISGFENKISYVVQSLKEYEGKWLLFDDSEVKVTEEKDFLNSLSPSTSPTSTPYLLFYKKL
Cytochrome P450 3A4 (Homo sapiens), sequence (P08684 whole entry, looked up): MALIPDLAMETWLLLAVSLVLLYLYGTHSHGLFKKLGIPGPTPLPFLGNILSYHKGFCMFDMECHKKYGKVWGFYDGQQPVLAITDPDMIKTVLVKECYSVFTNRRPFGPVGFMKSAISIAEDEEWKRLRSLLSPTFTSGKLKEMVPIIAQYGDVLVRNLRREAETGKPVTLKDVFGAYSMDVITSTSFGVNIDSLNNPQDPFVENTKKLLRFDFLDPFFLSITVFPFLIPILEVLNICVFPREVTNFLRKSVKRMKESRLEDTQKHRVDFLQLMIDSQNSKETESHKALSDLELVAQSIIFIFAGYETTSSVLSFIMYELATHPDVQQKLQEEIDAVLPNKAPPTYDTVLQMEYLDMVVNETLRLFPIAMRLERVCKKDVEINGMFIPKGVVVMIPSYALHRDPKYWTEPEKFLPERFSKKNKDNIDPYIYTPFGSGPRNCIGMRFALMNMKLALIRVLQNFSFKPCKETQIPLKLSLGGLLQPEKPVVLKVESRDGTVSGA
Cytochrome P450 1A2 (Homo sapiens), sequence (P05177 whole entry, looked up): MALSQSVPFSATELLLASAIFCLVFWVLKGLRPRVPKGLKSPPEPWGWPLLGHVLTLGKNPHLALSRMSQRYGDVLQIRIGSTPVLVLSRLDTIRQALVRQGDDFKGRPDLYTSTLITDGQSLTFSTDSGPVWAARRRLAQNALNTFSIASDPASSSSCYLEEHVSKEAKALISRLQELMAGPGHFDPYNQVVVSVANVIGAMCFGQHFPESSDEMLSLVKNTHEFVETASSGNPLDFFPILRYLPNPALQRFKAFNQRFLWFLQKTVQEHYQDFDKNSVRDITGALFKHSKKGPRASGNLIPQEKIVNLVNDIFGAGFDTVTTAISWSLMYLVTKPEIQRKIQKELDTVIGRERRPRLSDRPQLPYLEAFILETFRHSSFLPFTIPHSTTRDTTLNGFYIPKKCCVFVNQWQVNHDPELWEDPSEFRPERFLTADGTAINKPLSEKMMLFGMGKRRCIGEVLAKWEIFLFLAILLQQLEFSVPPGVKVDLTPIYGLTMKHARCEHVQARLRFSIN
Cytochrome P450 2C19 (Homo sapiens), sequence (P33261 whole entry, looked up): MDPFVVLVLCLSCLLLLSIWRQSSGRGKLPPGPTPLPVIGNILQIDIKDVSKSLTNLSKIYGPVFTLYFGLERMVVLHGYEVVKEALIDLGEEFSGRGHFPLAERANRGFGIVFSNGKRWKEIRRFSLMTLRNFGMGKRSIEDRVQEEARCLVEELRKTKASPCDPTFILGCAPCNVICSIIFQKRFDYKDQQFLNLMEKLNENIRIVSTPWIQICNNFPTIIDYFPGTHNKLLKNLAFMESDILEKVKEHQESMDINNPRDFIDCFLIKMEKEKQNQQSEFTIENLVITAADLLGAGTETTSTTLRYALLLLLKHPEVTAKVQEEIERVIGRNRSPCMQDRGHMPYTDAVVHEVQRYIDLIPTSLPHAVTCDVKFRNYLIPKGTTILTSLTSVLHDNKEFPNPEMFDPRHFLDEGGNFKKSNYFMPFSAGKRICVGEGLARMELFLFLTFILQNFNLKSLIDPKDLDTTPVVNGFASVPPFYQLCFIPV

For the compound `COc1ccc(Oc2ncc3ncc(=O)n(C4CC4)c3n2)cc1`, the Potency in assay [1] was more than 11.4 µM; in assay [3], 5.01 µM (active); in [6], more than 9.22 µM; in assay [7], more than 46 µM. Further, the values for the activity change, negative = inhibition in assay [2] and in [4] were -1.59% and 5.04%, respectively. In addition, in assay [5], the activity, negative = inhibition is -19.9%. Besides, the Potency entry in [8], in assay [9], in assay [10], in assay [11], in assay [12] and in assay [13] was “inactive” each time. Besides, the outcome in [14] was inactive.
With `COc1ccc(-n2c(=O)c(-c3ccccc3)nc3cnc(N4CCOCC4)nc32)cc1`, the Potency in assay [1] was more than 11.4 µM; in assay [3] it was 15.8 µM (active); in [6] it was more than 9.22 µM; in assay [7], more than 46 µM. Also, the activity change, negative = inhibition in assay [2] was 5.32%; in assay [4], 6.27%. For the same compound, the activity, negative = inhibition in assay [5] was 6.26%. For the same compound, the Potency entry in assay [8], in assay [9], in assay [10], in [11], in assay [12] and in assay [13] was “inactive” in each case. Moreover, the result in assay [14] was inactive.
As for `Cc1ccccc1-c1ccc2ncnc(NCc3cccs3)c2c1`, the Potency is more than 11.4 µM in assay [1]; 2.51 µM (active) in assay [3]; more than 46 µM in assay [6]; more than 46 µM in assay [7]; 3.98 µM (active) in assay [10]; 3.55 µM (active) in assay [11]. Further, the figures for the Potency in assay [12] and in assay [13] were 3.55 µM (active) and 14.1 µM (active), respectively. Also, the activity change, negative = inhibition in assay [2] is -9.99%; in assay [4] it was -15.8%. In assay [5], the activity, negative = inhibition is -13.1%. In addition, the Potency result in [8] and in [15] was “inactive” in each case. For the same compound, the outcome in assay [14] was inactive.
On to `CN(Cc1ccco1)c1ncnc2ccc(-c3ccccc3C#N)cc12`, for which the Potency in assay [1] is more than 11.4 µM; in [3], 1 µM (active); in assay [6], more than 46 µM; in [7], more than 46 µM; in assay [16], 1.26 µM (active); in assay [10], 11.2 µM (active). In addition, in assay [11], the Potency was 7.08 µM (active). Besides, the activity change, negative = inhibition is -26.1% in assay [2] and 7.18% in [4]. For the same compound, the activity, negative = inhibition in [5] was 14.4%. Further, the Potency result in assay [8], in assay [15], in assay [12] and in assay [13] was “inactive” in each case. Further, in assay [14], the outcome was inactive.
On to `FC(F)(F)c1ccccc1-c1cncnc1NCc1cccnc1`, for which the Potency in assay [1] was more than 11.4 µM; in assay [3] it was 20 µM (active); in assay [6] it was more than 46 µM; in assay [7], more than 46 µM; in [16], 2.51 µM (active). The activity change, negative = inhibition was -13.4% in assay [2] and -6.58% in assay [4]. Moreover, in assay [5], the activity, negative = inhibition is -1.05%. The Potency entry in assay [8], in assay [9], in [15], in assay [10], in [11] and in [12] was “inactive” throughout. Also, the Potency result in assay [13] was “inactive”. Moreover, in [14], the outcome was inactive.
For `CNc1ccnc(-c2ccccc2C)n1`, the Potency is more than 11.4 µM in assay [1], 5.01 µM (active) in assay [3], more than 46 µM in assay [6] and more than 46 µM in assay [7]. The activity change, negative = inhibition in assay [2] was 0.123%; in assay [4], 13%. Moreover, the activity, negative = inhibition in assay [5] was 6.43%. Also, the Potency entry in [8], in assay [15], in assay [10], in assay [11], in [12] and in [13] was “inactive” each time. In addition, the outcome in assay [14] was inactive.

(Values after PubChem BioAssay (NCATS).)
